# The sample as a whole holds a higher share of hits than the screen did.
# NPSR antag: qHTS Assay for Antagonists of the Neuropeptide S Receptor: cAMP Signal Transduction; CHO-NPSR cells, cAMP TR-FRET, antagonist mode; Potency, µM (titrated, usually from 38.3 µM), without a hit: at the highest dose activity change, negative = inhibition, actives largely listed as inhibitors; 220,000 compounds, 1% hits; AID 1461, 2008; further: potency means the concentration at half of the fitted maximal effect; on the % scale 0 is the no-effect control and ±100 the full control effect; nearly all actives have a fitted effect of over 50% in size
# Target sequence (Q6W5P4 whole entry, looked up): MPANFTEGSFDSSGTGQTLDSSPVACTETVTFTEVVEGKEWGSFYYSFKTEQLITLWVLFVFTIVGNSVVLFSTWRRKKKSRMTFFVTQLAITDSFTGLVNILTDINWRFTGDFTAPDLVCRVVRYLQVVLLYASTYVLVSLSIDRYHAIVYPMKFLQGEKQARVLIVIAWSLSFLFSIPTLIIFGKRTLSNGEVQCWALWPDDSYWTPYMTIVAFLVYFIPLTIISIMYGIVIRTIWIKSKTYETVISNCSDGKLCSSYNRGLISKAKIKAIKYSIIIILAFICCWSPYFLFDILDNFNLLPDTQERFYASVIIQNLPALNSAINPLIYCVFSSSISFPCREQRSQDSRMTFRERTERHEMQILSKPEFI
# ERK EGF block: qHTS Assay for Inhibitors of the ERK Signaling Pathway using a Homogeneous Screening Assay; Stimulation with EGF; HEK293-V1b, EGF-stimulated phospho-ERK AlphaScreen; Potency, µM (top dose mostly 11.5 µM), for inactives: top-dose activity change, negative = inhibition, actives largely listed as inhibitors; 130,000 compounds, 0.41% hits; AID 1454, 2008;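 further: potency means the concentration at half of the fitted maximal effect; plate controls were stimulated vehicle wells for no effect and unstimulated vehicle basal for full effect; nearly all actives have a fitted effect of over 55% in size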
#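 HEK293 cells stably expressing V1b receptor, serum-reduced (1% FBS) overnight, got compound for 30 min at 37C, then 25 nM EGF for 5 min. Lysate phospho-ERK read by AlphaScreen SureFire; AC50 from Hill fits.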
# ERK pERK EGF: Confirmation Concentration-Response Assay for Inhibitors of the ERK Signaling Pathway using a Homogeneous Screening Assay; Stimulation with EGF; 60 compounds, 60% hits; shares compounds with ERK EGF block; Potency, µM (highest dose often 57.5 µM), without a hit: top-dose activity change, negative = inhibition, hits mostly inhibitors; HEK293 EGF-stimulated ERK phosphorylation, AlphaScreen
# c-Raf inh: Assay for Inhibitors of the ERK Signaling Pathway using a Homogeneous Screening Assay: c-Raf Inhibition; shares compounds with ERK EGF block; c-Raf kinase inhibition, homogeneous biochemical assay; activity change, negative = inhibition, % at 76.9 µM; 70 tested, under 10 active; AID 1728, 2009
# MEK inh: Assay for Inhibitors of the ERK Signaling Pathway using a Homogeneous Screening Assay: MEK Inhibition. shares compounds with ERK EGF block. homogeneous MEK kinase activity assay, ERK pathway. Potency, µM (titrated, usually from 76.9 µM), for the others: at the highest dose activity change, negative = inhibition, usual class: inhibitors. 70 tested, under 10 active. AID 1732, 2009
# Active calls of the source: *; ? = inconclusive; . = no result shown; ! = a repeat was not active; [ ] = dose if it differs, or a comment. The call rests on the fitted dose curve; in most records, active means well fitted curve in the direction sought with a large enough effect; inconclusive means small, poorly fitted or top-dose-only effect, or another doubt; inactive means no such curve, though single readings can be large; an effect the other way counts as inactive or inconclusive.
SMILES,NPSR antag,ERK EGF block,others
Cn1cc(CN(CCCN2CCOCC2)C(=S)Nc2cccc(Cl)c2)c2ccccc21,-21%,2%,
c1ccc(Nc2ncnc3sc4c(c23)CCC4)cc1,-19%[46.1 µM],.,ERK pERK EGF=10µM*;c-Raf inh=-32;MEK inh=18%
Cc1cc(N(C)C)ccc1N=Nc1ccc2ncccc2c1,-13%,20µM*,
CC[C@H](C)C(=O)O[C@H]1CCC=C2C=C[C@H](C)[C@H](CC[C@@H]3C[C@@H](O)CC(=O)O3)[C@H]21,16µM*!,?,
N#Cc1c(-c2ccco2)nc(SCC(=O)Nc2ccc(S(N)(=O)=O)cc2)[nH]c1=O,3%[46.1 µM],.,
CC1CCCN(Cc2c(O)ccc3c2O/C(=C\c2ccco2)C3=O)C1 (stereo not drawn),-45%,-6%,
N/C(CSc1ccc(Cl)cc1)=N\NC(=O)c1ccncc1,-11%,3%,
CCCCCCNC(=O)Nc1ccc(S(=O)(=O)Nc2ccc(CCNC[C@H](O)COc3ccc(O)cc3)cc2)cc1,.,-9%,
CC(=O)OCC(=O)[C@@]12OC3(CCCC3)O[C@@H]1C[C@H]1[C@@H]3CCC4=CC(=O)C=C[C@]4(C)[C@@]3(F)[C@@H](O)C[C@@]12C,4µM*,.,
Cc1ccc(C2CC(=O)C=C(Nc3ccc(Cl)cc3)C2)cc1 (stereo not drawn),-13%,2%,
N#CCc1ccc(NC(=O)/C=C/c2ccc([N+](=O)[O-])o2)cc1,6.3µM*,-1%,
COc1cc(OC)c2c(c1C(CCN1CCOCC1)c1ccc(N(C)C)cc1)OC(=O)CC2c1ccc(N(C)C)cc1 (stereo not drawn),-20%,-6%[57.5 µM],
C/C(=N\Nc1nnc(-c2ccccc2)c(-c2ccccc2)n1)c1cccc([N+](=O)[O-])c1,?,?,ERK pERK EGF=-14%;c-Raf inh=-3;MEK inh=-5%
N#CC(=C(\N)Sc1ccccc1N)/C(C#N)=C(/N)Sc1ccccc1N,?,1.4µM*,c-Raf inh=-14
Cc1ccc(NC(=O)c2ccccc2)cc1,-6%[46.1 µM],.,
COc1ccc2c(c1)c1ncn(CCN3CCCC3)c(=O)c1n2C,-2%[46.1 µM],.,
O=S1(=O)[C@H]2C[C@@H]3C=C[C@]2(CN1Cc1ccc(C(F)(F)F)cc1)O3,19%,-8%[57.5 µM],
COCCn1c(C(C)C)nc2ccccc21,20%,12%[57.5 µM],
Cc1cc(N/N=C/c2ccc([N+](=O)[O-])o2)nc2ccccc12,-17%,?,
COC(=O)[C@@]1(Cc2ccccc2-c2ccco2)C=C[C@H](C)[C@@H](c2ccccc2)N1C(=O)C(F)(F)F,.,-12%,
COc1cc(C2C(C(=O)c3ccc(C)o3)=C(O)C(=O)N2c2cc(C)on2)cc(OC)c1OC (stereo not drawn),-24%[46.1 µM],.,
CC(C)C1O/C(=N/C(=O)Nc2ccc(Cl)c(Cl)c2)NC1=O (stereo not drawn),2%[46.1 µM],.,
COc1ccc(CCCC(=O)Nc2ccccc2F)cc1,4%,1%,
COc1cc(/C=C2/C(=O)NN(c3cccc(C)c3)C2=O)ccc1OC(=O)c1ccco1,?,25µM*,
COCCCn1c(=S)[nH]c2sc3c(c2c1=O)CCCS3,7.9µM*,8%,
SMILES,NPSR antag,ERK EGF block,others
CCCOc1ccc(/C=N/Nc2ccccc2[N+](=O)[O-])c(O)c1,10%,?,ERK pERK EGF=?;c-Raf inh=?;MEK inh=-3%
COc1ccc2c(c1)[nH]c1c(=O)n(CCC3=CCCCC3)cnc12,-15%[46.1 µM],.,
Cc1cccc(NC(=O)Nc2ccc(Oc3c(F)c(F)c(F)c(F)c3F)cc2)c1,-8%[46.1 µM],.,
Cc1ccc(-c2nc3ccccc3o2)cc1NC(=S)NC(=O)/C=C/c1ccco1,-20%[46.1 µM],.,
Cc1ccc(NC(=O)CSc2nc(O)c(Cc3ccccc3)c(=O)n2-c2ccccc2)cc1,5%,.,
O=C(N/N=C/c1cccc(Cl)c1)C(c1ccncc1)N1CCOCC1 (stereo not drawn),9%,-2%[57.5 µM],
Fc1ccc(Nc2ncnc3sc4c(c23)CCC4)cc1F,-5%[46.1 µM],2.5µM*,ERK pERK EGF=8.9µM*;c-Raf inh=?;MEK inh=?
CNc1nc(-c2ccccc2C(F)(F)F)nc2ccccc12,.,14%,
O=C(CSc1nncs1)NCc1ccc(F)cc1,3%,-7%,
Cc1ccc(NNc2c(C)nc3ccccc3nc2=O)cc1,-12%,.,ERK pERK EGF=8.9µM*;c-Raf inh=-6;MEK inh=24%
Cc1sc2ncnc(Nc3ccccc3)c2c1C,-2%[46.1 µM],.,ERK pERK EGF=?;c-Raf inh=-12;MEK inh=-1%
CC1=NN(c2cccc(C(=O)O)c2)C(=O)/C1=C\C=C/c1ccccc1,7.9µM*,?,
COc1ccc(-c2csc(NC(=O)c3ccoc3C)n2)cc1,?,16µM*,
CCN(CC)CCN(C(=O)c1ccc(S(=O)(=O)N2CCCCC2)cc1)c1nc2cc3c(cc2s1)OCO3,10µM*,-4%,
CCC(=NCCc1c(C)[nH]c2ccccc12)C1=C(O)CC(c2ccccc2)CC1=O (stereo not drawn),-55%,8%,
CN(C)c1ccc(N=Nc2ccccc2C(=O)OCC(=O)N(C)C2CCCCC2)cc1,-41%,?,
COc1ccc(S(=O)(=O)N(C)C)cc1NC(=O)Cc1c[nH]c2ccccc12,-14%,-6%,
C=CCOC(=O)N[C@H](/C(C(=O)OC)=C(\C)NCc1ccccc1)c1ccc2c(c1)OCO2,.,-4%,
CCCCCc1cc(=O)oc2c(C(CCN3CCCC(C)C3)c3cc(OC)c(OC)c(OC)c3)c(OC)cc(OC)c12 (stereo not drawn),6.3µM*,40µM*,
COc1ccc(-c2nc(NC(=O)c3ccc(OCC(=O)N4CCOCC4)c(OC)c3)sc2C)cc1,-9%,?,
N#CC(C#N)=C1NC2(CCCCC2)Cc2ccccc21,-15%,-24%[57.5 µM],
N#Cc1ccccc1OCCOCCNC1CCCC1,19%,-1%,
Fc1ccc(Nc2ncnc3sc4c(c23)CCC4)cc1,-23%[46.1 µM],.,ERK pERK EGF=10µM*;c-Raf inh=?;MEK inh=-7%
Cc1cccc2sc(NNC(=O)c3cc(-c4cccs4)nc4ccccc34)nc12,-9%,13µM*,
CC(C)(C)N/C=C(\C#N)S(=O)(=O)c1ccc(Br)cc1,16%[7.67 µM],-9%[57.5 µM],
SMILES,NPSR antag,ERK EGF block,others
O=C(/C=C/c1ccco1)Nc1nc(-c2ccccc2)cs1,-35%,25µM*,
NS(=O)(=O)c1ccc(CCNC(=O)c2cc(-c3ccccn3)nc3ccc(Br)cc23)cc1,10µM*,-6%[57.5 µM],
COc1cccc(-n2c(=O)n(Cc3ccccc3)c(=O)c3[nH]cnc32)c1C,0%,2%[57.5 µM],
COc1ccccc1NC(=O)c1sc(NC(=O)c2ccco2)c(C#N)c1C,-1%[46.1 µM],.,
COc1ccccc1NC(=S)NC1CCC(CC2CCC(NC(=S)Nc3ccccc3OC)CC2)CC1 (stereo not drawn),-11%[46.1 µM],-1%,
CC(NC(=O)OCc1ccccc1)C(=O)NCC(=O)NC(Cc1ccc(OC(C)(C)C)cc1)C(=O)OC(C)(C)C (stereo not drawn),-7%,2%,
Cc1ccc(Oc2ccccc2/C=C/C(=O)O)cc1,-15%[46.1 µM],.,
CSc1ccc2c(c1)N(CC[C@H]1CCCCN1C)c1ccccc1S2,.,-7%[25.7 µM],
CC(OC(=O)c1ccncc1)C(=O)Nc1cc(S(=O)(=O)N2CCCCC2)ccc1Cl (stereo not drawn),-24%,15%,
N#C/C(=C\c1ccc([N+](=O)[O-])o1)C(=O)Nc1ccc(F)cc1,-47%,-1%,
